Experimental data taken from PubChem BioAssay (NCATS).
Inconclusive results are not listed. Activity calls are given as the source filed them. Calls follow the shape of the dose curve; as a rule, active = well fitted inhibition curve with a large enough effect; inconclusive = small, poorly fitted or top-dose-only effect; inactive = flat fitted curve, though single readings scatter.

Legend:
Experiment in all cases: qHTS profiling for inhibitors of Plasmodium falciparum proliferation (AID 504749); also: nearly all actives have a fitted effect of over 60% in size
Conditions in all cases: P. falciparum in erythrocytes, SYBR Green DNA, 72 h; series mostly up to 28.7 µM
AS120 = test system: AS120
Outline: (§1)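 Each compound contacts P. falciparum-infected red blood cells for 72 h at 37 C; lysis buffer (Tris, EDTA, saponin, Triton X, SYBR Green I) is added and fluorescence measured next morning; values normalized to controls.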

C2A = test system: C2A
Outline: as §1

CP185 = test system: CP185
Outline: as §1

CP191 = test system: CP191
Outline: as §1

CP192 = test system: CP192
Outline: as §1

CP194 = test system: CP194
Outline: as §1

CP201 = test system: CP201
Outline: as §1

CP211 = test system: CP211
Outline: as §1

CP215 = test system: CP215
Outline: as §1

CP217 = test system: CP217
Outline: as §1

CP237 = test system: CP237
Outline: as §1

CP238 = test system: CP238
Outline: as §1

CP250 = test system: CP250
Outline: as §1

CP252 = test system: CP252
Outline: as §1

CP247 = test system: CP247
Outline: as §1

AA1029 = test system: AA1029
Outline: as §1

ATS189 = test system: ATS189
Outline: as §1

ATS95 = test system: ATS95
Outline: as §1

CP203 = test system: CP203
Outline: as §1

Measured: Potency
Potency is read from the fitted curve at half-maximal effect.

CN(C)CCCOc1nn(Cc2ccccc2)c2ccccc12
active: CP237 3.16 µM
inactive: AS120 | C2A | CP185 | CP191 | CP192 | CP194 | CP201 | CP211 | CP215 | CP217 | CP238 | CP250 | CP252

Clc1ccc2c(c1)CCc1cccnc1C2=C1CCNCC1
inactive: C2A | CP185 | CP247 | CP250

CCCCN1CCCC1C(=O)Nc1c(C)cc(C)cc1C (configuration not stated)
inactive: AA1029 | AS120 | ATS189 | ATS95 | C2A | CP185 | CP191 | CP192 | CP194 | CP201 | CP203 | CP211 | CP215 | CP217 | CP238 | CP247 | CP250 | CP252

CNCCC(Oc1ccccc1C)c1ccccc1 (configuration not stated)
inactive: ATS189 | ATS95 | C2A | CP185 | CP191 | CP192 | CP201 | CP211 | CP237 | CP250 | CP252

Cc1cc(O)c(C(C)C)cc1Cl
inactive: AA1029 | AS120 | ATS189 | ATS95 | C2A | CP185 | CP191 | CP192 | CP194 | CP201 | CP203 | CP211 | CP215 | CP217 | CP237 | CP238 | CP247 | CP250 | CP252

CCN1CCN(c2cc3c(cc2F)c(=O)c(C(=O)O)cn3C2CC2)CC1
inactive: AA1029 | AS120 | ATS189 | ATS95 | C2A | CP185 | CP191 | CP192 | CP194 | CP201 | CP211 | CP215 | CP217 | CP238 | CP247 | CP250 | CP252

CCCCOc1cc(C(=O)NCCN(CC)CC)c2ccccc2n1
inactive: AA1029 | AS120 | ATS189 | ATS95 | C2A | CP185 | CP192 | CP194 | CP201 | CP203 | CP211 | CP215 | CP217 | CP237 | CP238 | CP247 | CP250 | CP252

CC(C)N=C(N)/N=C(\N)Nc1ccc(Cl)cc1
inactive: ATS95 | C2A | CP192 | CP238
active: CP191 1 µM

CCCCC1=NC2(CCCC2)C(=O)N1Cc1ccc(-c2ccccc2-c2nn[nH]n2)cc1
inactive: AA1029 | AS120 | ATS189 | C2A | CP185 | CP191 | CP192 | CP194 | CP201 | CP211 | CP215 | CP217 | CP237 | CP238 | CP247 | CP250 | CP252

C[C@H]1[C@H](NC(=O)/C(=N/OC(C)(C)C(=O)O)c2csc(N)n2)C(=O)N1S(=O)(=O)O (stereo in doubt)
inactive: AA1029 | AS120 | ATS189 | ATS95 | C2A | CP185 | CP191 | CP192 | CP194 | CP201 | CP211 | CP215 | CP217 | CP237 | CP238 | CP247 | CP250 | CP252

COC(=O)[C@H]1[C@H]2C[C@H]3c4[nH]c5ccccc5c4CCN3C[C@H]2CC[C@@H]1O
inactive: CP192 | CP194 | CP201 | CP203 | CP211 | CP215

C[C@@H](CN(C)C)CN1c2ccccc2Sc2ccccc21
inactive: AA1029 | AS120 | ATS189 | ATS95 | C2A | CP185 | CP192 | CP211 | CP215 | CP217 | CP237 | CP238 | CP247 | CP250 | CP252

CCN(CC)CCNC(=O)COc1ccc(Cl)cc1
inactive: C2A | CP191 | CP192 | CP201 | CP203 | CP211 | CP215
active: AS120 12.6 µM

Oc1ccc(O)cc1
inactive: AA1029 | ATS189 | ATS95 | CP185 | CP191 | CP201

Cc1c(C)n(Cc2ccccc2)c2ccc(C(=O)OCCN(C)C)cc12
inactive: AA1029 | AS120 | ATS189 | ATS95 | C2A | CP185 | CP191 | CP192 | CP194 | CP203 | CP211 | CP217 | CP237 | CP238 | CP247 | CP250 | CP252

CCN(CCCc1ccccc1)CCCc1ccccc1
active: ATS95 3.55 µM
inactive: C2A | CP191 | CP192 | CP201 | CP217 | CP247 | CP250 | CP252

C[C@H]1C[C@H]2[C@@H]3CCC4=CC(=O)C=C[C@]4(C)[C@@]3(Cl)[C@@H](O)C[C@]2(C)[C@@]1(O)C(=O)CO
inactive: AA1029 | AS120 | ATS189 | ATS95 | C2A | CP185 | CP191 | CP192 | CP194 | CP201 | CP211 | CP215 | CP217 | CP237 | CP238 | CP247 | CP250 | CP252

CCN(CC)CCOC(=O)C(c1ccccc1)C1CCCCC1 (configuration not stated)
inactive: AS120 | ATS189 | C2A | CP185 | CP191 | CP192 | CP201 | CP211 | CP217 | CP237 | CP238 | CP247 | CP250 | CP252

CCCN1CCCC[C@H]1C(=O)Nc1c(C)cccc1C
active: CP237 6.31 µM
inactive: AA1029 | AS120 | ATS189 | ATS95 | C2A | CP185 | CP191 | CP192 | CP194 | CP201 | CP211 | CP215 | CP217 | CP238 | CP247 | CP250 | CP252
